Results: PubChem BioAssay (NCI)
The panel holds about 83,000 compounds, 20% with a hit somewhere; the sample as a whole holds those more often.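 A percent growth of 40 corresponds to 60% growth inhibition; 0 means no net growth; -100 means all cells died. Active threshold: below 10.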 Active and inactive are the calls of the source.

Assays:
Experiment in all cases: NCI-60 one-dose screen, 48 h (100 = growth as untreated, 0 = no growth, -100 = all killed)
DU-145 prostate = settings: 10 µM
K-562 leukemia = settings: 10 µM
MALME-3M melanoma = settings: 10 µM
MDA-MB-231 breast = settings: 10 µM
RXF 393 renal = settings: 10 µM
SF-268 CNS = settings: 10 µM
SF-539 CNS = settings: 10 µM
UACC-257 melanoma = settings: 10 µM
M14 melanoma = settings: 10 µM
HCT-15 colon = settings: 10 µM
HT29 colon = settings: 10 µM
SNB-75 CNS = settings: 10 µM
SNB-19 CNS = settings: 10 µM
U251 CNS = settings: 10 µM
PC-3 prostate = settings: 10 µM
SK-MEL-5 melanoma = settings: 10 µM
UACC-62 melanoma = settings: 10 µM unless noted
LOX IMVI melanoma = settings: 10 µM
SK-MEL-28 melanoma = settings: 10 µM
SF-295 CNS = settings: 10 µM

Measured: growth

CCCC[P+](c1ccccc1)(c1ccccc1)c1ccccc1
inactive: DU-145 prostate 62.5% | K-562 leukemia 24.4% | MALME-3M melanoma 41% | MDA-MB-231 breast 84.3% | RXF 393 renal 102% | SF-268 CNS 67.2% | SF-539 CNS 64.5% | UACC-257 melanoma 17% | M14 melanoma 54.9% | HCT-15 colon 99.5% | HT29 colon 40.9% | SNB-75 CNS 53.5% | SNB-19 CNS 55.3% | U251 CNS 30.1% | PC-3 prostate 26.8% | SK-MEL-5 melanoma 16.1% | UACC-62 melanoma 44.3% | LOX IMVI melanoma 41% | SK-MEL-28 melanoma 69.1%

CCN(CC)CCCC(C)Nc1ccnc(/C=C/c2ccc(Cl)cc2)c1 (stereo not drawn)
inactive: DU-145 prostate 49.6% | SNB-19 CNS 53.6% | PC-3 prostate 45.5%
active: K-562 leukemia 0.277% | MALME-3M melanoma -60.6% | MDA-MB-231 breast -28.3% | RXF 393 renal -61.8% | SF-268 CNS 9.89% | SF-539 CNS -69.2% | UACC-257 melanoma -77.7% | M14 melanoma -85.9% | HCT-15 colon -33.4% | SNB-75 CNS -49.3% | U251 CNS -58.1% | SK-MEL-5 melanoma -96.7% | UACC-62 melanoma -55.8% | LOX IMVI melanoma -71.2% | SK-MEL-28 melanoma -87.5%

NCCCN
inactive: DU-145 prostate 107% | K-562 leukemia 103% | MALME-3M melanoma 95.5% | MDA-MB-231 breast 106% | RXF 393 renal 115% | SF-268 CNS 103% | SF-539 CNS 102% | M14 melanoma 112% | HT29 colon 111% | SNB-75 CNS 79.8% | SNB-19 CNS 104% | U251 CNS 95.5% | PC-3 prostate 102% | SK-MEL-5 melanoma 102% | LOX IMVI melanoma 112% | SK-MEL-28 melanoma 104%

O=C(O)CCCCNC(=O)c1ccccc1
inactive: DU-145 prostate 110% | K-562 leukemia 89.3% | MALME-3M melanoma 110% | MDA-MB-231 breast 99.1% | SF-268 CNS 102% | SF-295 CNS 95.1% | SF-539 CNS 99.8% | UACC-257 melanoma 107% | M14 melanoma 98.8% | HT29 colon 101% | SNB-75 CNS 103% | SNB-19 CNS 108% | U251 CNS 98.5% | PC-3 prostate 100% | SK-MEL-5 melanoma 101% | UACC-62 melanoma 110% | LOX IMVI melanoma 91.8% | SK-MEL-28 melanoma 111%

C/C(=N\O)C1(O)CCCCC1
inactive: DU-145 prostate 100% | K-562 leukemia 106% | MALME-3M melanoma 114% | MDA-MB-231 breast 94.7% | SF-268 CNS 82.7% | SF-295 CNS 110% | SF-539 CNS 99.2% | UACC-257 melanoma 98.3% | M14 melanoma 110% | HCT-15 colon 93.6% | HT29 colon 110% | SNB-75 CNS 91.7% | SNB-19 CNS 105% | U251 CNS 95.1% | PC-3 prostate 129% | SK-MEL-5 melanoma 87.9% | UACC-62 melanoma 59.2% | LOX IMVI melanoma 98.8% | SK-MEL-28 melanoma 114%

COc1cccc(O)c1O
inactive: DU-145 prostate 27% | K-562 leukemia 78.4% | MALME-3M melanoma 67% | MDA-MB-231 breast 85.5% | RXF 393 renal 72.7% | SF-295 CNS 104% | SF-539 CNS 20.6% | UACC-257 melanoma 72.3% | M14 melanoma 44.6% | HCT-15 colon 38.4% | HT29 colon 104% | SNB-75 CNS 56.3% | SNB-19 CNS 65.1% | U251 CNS 65.1% | PC-3 prostate 79.5% | SK-MEL-5 melanoma 55.9% | UACC-62 melanoma 45.5% | LOX IMVI melanoma 53.7% | SK-MEL-28 melanoma 74.1%

C#CC(C)(O)c1ccc(Cl)cc1 (stereo not drawn)
active: UACC-62 melanoma -18.6%
inactive: DU-145 prostate 112% | K-562 leukemia 91.3% | MALME-3M melanoma 125% | MDA-MB-231 breast 102% | SF-268 CNS 103% | SF-295 CNS 90.8% | SF-539 CNS 96.3% | UACC-257 melanoma 101% | M14 melanoma 98.8% | HCT-15 colon 98.4% | HT29 colon 102% | SNB-75 CNS 98.8% | SNB-19 CNS 106% | U251 CNS 97.8% | PC-3 prostate 96.6% | SK-MEL-5 melanoma 101% | LOX IMVI melanoma 94.5%

Sc1ccc(Nc2c3ccccc3nc3ccccc23)cc1
inactive: DU-145 prostate 104% | K-562 leukemia 32% | MALME-3M melanoma 86% | MDA-MB-231 breast 98% | SF-268 CNS 102% | SF-295 CNS 26.5% | SF-539 CNS 95.5% | UACC-257 melanoma 68.1% | M14 melanoma 96.8% | HCT-15 colon 79.4% | HT29 colon 88.6% | SNB-75 CNS 61.9% | SNB-19 CNS 79.8% | PC-3 prostate 76.5% | SK-MEL-5 melanoma 56.6% | UACC-62 melanoma 63% | LOX IMVI melanoma 88.5% | SK-MEL-28 melanoma 101%

O=[N+]([O-])c1ccc(N=Nc2ccc(O)c3ccccc23)cc1
inactive: DU-145 prostate 66.9% | K-562 leukemia 22.1% | MALME-3M melanoma 57.8% | MDA-MB-231 breast 36.8% | RXF 393 renal 60.1% | SF-268 CNS 45.9% | SF-539 CNS 75.4% | UACC-257 melanoma 17% | HT29 colon 79.1% | SNB-75 CNS 68.8% | SNB-19 CNS 39.8% | U251 CNS 15.4% | PC-3 prostate 14.9% | SK-MEL-5 melanoma 28.7% | LOX IMVI melanoma 18.4% | SK-MEL-28 melanoma 69%

COc1cc(CN)ccc1O
inactive: DU-145 prostate 91.2% | K-562 leukemia 71.7% | MALME-3M melanoma 79.3% | MDA-MB-231 breast 86.9% | RXF 393 renal 95% | SF-268 CNS 100% | SF-539 CNS 94.9% | UACC-257 melanoma 94.1% | M14 melanoma 101% | HCT-15 colon 111% | HT29 colon 91.8% | SNB-75 CNS 88.8% | SNB-19 CNS 94.9% | U251 CNS 96% | PC-3 prostate 100% | SK-MEL-5 melanoma 102% | UACC-62 melanoma 90.1% | SK-MEL-28 melanoma 117%

O=C(Cc1ccccc1)Cc1ccccc1
inactive: DU-145 prostate 113% | K-562 leukemia 110% | MALME-3M melanoma 115% | MDA-MB-231 breast 109% | SF-268 CNS 103% | SF-295 CNS 108% | SF-539 CNS 101% | UACC-257 melanoma 93.1% | M14 melanoma 102% | HCT-15 colon 103% | HT29 colon 108% | SNB-75 CNS 99.5% | SNB-19 CNS 101% | U251 CNS 96.7% | PC-3 prostate 103% | SK-MEL-5 melanoma 96.5% | UACC-62 melanoma 97% | LOX IMVI melanoma 103% | SK-MEL-28 melanoma 108%

CC(C)(O)C#CC#CC(C)(C)O
inactive: DU-145 prostate 113% | K-562 leukemia 93.6% | MALME-3M melanoma 107% | MDA-MB-231 breast 105% | SF-268 CNS 106% | SF-295 CNS 95.1% | SF-539 CNS 93.8% | UACC-257 melanoma 94.4% | M14 melanoma 107% | HT29 colon 97.8% | SNB-75 CNS 94% | SNB-19 CNS 112% | U251 CNS 98% | PC-3 prostate 99.3% | SK-MEL-5 melanoma 99% | UACC-62 melanoma 111% | LOX IMVI melanoma 97% | SK-MEL-28 melanoma 99.4%

O=S(=O)(Cc1ccccc1)c1ccccc1
inactive: DU-145 prostate 107% | K-562 leukemia 103% | MALME-3M melanoma 106% | MDA-MB-231 breast 121% | RXF 393 renal 102% | SF-268 CNS 101% | SF-539 CNS 97.7% | UACC-257 melanoma 107% | M14 melanoma 104% | HCT-15 colon 102% | HT29 colon 107% | SNB-75 CNS 88.5% | SNB-19 CNS 107% | PC-3 prostate 102% | SK-MEL-5 melanoma 104% | LOX IMVI melanoma 107% | SK-MEL-28 melanoma 98.5%

CC1NC(=O)NC1CCCCCC(=O)O (stereo not drawn)
inactive: DU-145 prostate 108% | K-562 leukemia 125% | MALME-3M melanoma 106% | MDA-MB-231 breast 91.4% | RXF 393 renal 105% | SF-268 CNS 96.5% | SF-539 CNS 105% | UACC-257 melanoma 86.6% | M14 melanoma 95% | HCT-15 colon 98.4% | HT29 colon 102% | SNB-75 CNS 94% | U251 CNS 94.5% | PC-3 prostate 86.4% | SK-MEL-5 melanoma 102% | UACC-62 melanoma 96.7% | LOX IMVI melanoma 93.3% | SK-MEL-28 melanoma 115%

O=C1OC[C@H]2[C@H](c3ccc(O)c(O)c3)c3cc(O)c(O)cc3C[C@H]12
inactive: DU-145 prostate 108% | K-562 leukemia 180% | MALME-3M melanoma 140% | MDA-MB-231 breast 129% | SF-268 CNS 116% | SF-295 CNS 124% | SF-539 CNS 122% | UACC-257 melanoma 147% | M14 melanoma 120% | HCT-15 colon 116% | HT29 colon 115% | SNB-75 CNS 116% | SNB-19 CNS 120% | U251 CNS 116% | PC-3 prostate 46.7% | SK-MEL-5 melanoma 102% | UACC-62 melanoma 111% | LOX IMVI melanoma 113% | SK-MEL-28 melanoma 117%

CCOC(=O)CCCC(=O)OCC
inactive: DU-145 prostate 103% | K-562 leukemia 101% | MALME-3M melanoma 95.7% | MDA-MB-231 breast 100% | SF-268 CNS 96.7% | SF-295 CNS 101% | SF-539 CNS 98.4% | UACC-257 melanoma 99% | M14 melanoma 99.2% | HCT-15 colon 104% | HT29 colon 110% | SNB-75 CNS 87.8% | SNB-19 CNS 106% | U251 CNS 99.9% | PC-3 prostate 100% | SK-MEL-5 melanoma 106% | UACC-62 melanoma 102% | LOX IMVI melanoma 98.9% | SK-MEL-28 melanoma 109%

CCCCC(=O)c1ccc(OC)cc1
inactive: DU-145 prostate 104% | K-562 leukemia 105% | MALME-3M melanoma 94% | MDA-MB-231 breast 109% | SF-268 CNS 107% | SF-295 CNS 92% | SF-539 CNS 110% | UACC-257 melanoma 91.2% | M14 melanoma 99.4% | HT29 colon 107% | SNB-75 CNS 101% | SNB-19 CNS 104% | U251 CNS 97.9% | PC-3 prostate 110% | SK-MEL-5 melanoma 96.5% | UACC-62 melanoma 111% | LOX IMVI melanoma 102% | SK-MEL-28 melanoma 111%

CC(=O)c1ccc(N=C(C#N)C2=C(O)c3ccccc3C2=O)cc1
inactive: DU-145 prostate 113% | K-562 leukemia 85.5% | MALME-3M melanoma 114% | MDA-MB-231 breast 106% | SF-268 CNS 101% | SF-295 CNS 102% | SF-539 CNS 107% | UACC-257 melanoma 94.2% | M14 melanoma 105% | HCT-15 colon 113% | HT29 colon 98.7% | SNB-75 CNS 78.8% | SNB-19 CNS 101% | PC-3 prostate 100% | UACC-62 melanoma 109% | SK-MEL-28 melanoma 113%
